Experimental data from PubChem BioAssay (NCATS).
Records with an inconclusive call do not appear. Entries that show only a call come without a potency. Active and inactive are the calls of the source. Calls follow the shape of the dose curve; as a rule, active = well fitted curve in the direction sought with a large enough effect; inconclusive = small, poorly fitted or top-dose-only effect, or another doubt; inactive = no such curve, though single readings can be large; an effect the other way counts as inactive or inconclusive.

Tests used:
[1] = qHTS of pediatric cancer cell lines to identify multiple opportunities for drug repurposing: Primary screen for Saos-2 cells (AID 1347097); also: nearly all actives have a fitted effect of over 40% in size; also: potency is read from the fitted curve at half-maximal effect
Summary of the method: (§1)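 Quantitative HTS format: each compound titrated (MIPE 11 points from 0.78 nM, NPC 8 points from 0.59 nM) onto cells plated 5 hours earlier. After 48 h at 37 degrees C, CellTiter-Glo luminescence was recorded.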

[2] = qHTS of pediatric cancer cell lines to identify multiple opportunities for drug repurposing: Primary screen for SK-N-SH cells (AID 1347098); also: nearly all actives have a fitted effect of over 65% in size; also: potency is read from the fitted curve at half-maximal effect
Summary of the method: (§2)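 Cells (500-1,000/well) rested 5 h, then received compounds for 48 h; metabolically active cells were measured by CellTiter-Glo luminescence. Final concentrations spanned up to 46 µM (MIPE, 11-point) or 0.59 nM-46 µM (NPC, 8-point) in primary screens, 11-point in follow-ups.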

[3] = qHTS of pediatric cancer cell lines to identify multiple opportunities for drug repurposing: Primary screen for LAN-5 cells (AID 1347100); also: potency is read from the fitted curve at half-maximal effect
Summary of the method: as §2

[4] = qHTS of pediatric cancer cell lines to identify multiple opportunities for drug repurposing: Primary screen for OHS-50 cells (AID 1347103); also: nearly all actives have a fitted effect of over 40% in size; also: potency is read from the fitted curve at half-maximal effect
Summary of the method: as §2

[5] = qHTS of pediatric cancer cell lines to identify multiple opportunities for drug repurposing: Primary screen for RD cells (AID 1347104); also: nearly all actives have a fitted effect of over 55% in size; also: potency is read from the fitted curve at half-maximal effect
Summary of the method: as §1

[6] = qHTS of pediatric cancer cell lines to identify multiple opportunities for drug repurposing: Primary screen for MG 63 (6-TG R) cells (AID 1347105); also: nearly all actives have a fitted effect of over 50% in size; also: potency is read from the fitted curve at half-maximal effect
Summary of the method: as §1

[7] = qHTS of pediatric cancer cell lines to identify multiple opportunities for drug repurposing: Primary screen for control Hh wild type fibroblast cells (AID 1347106);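 also: series mostly up to about 46 µM; a drop in luminescence marks cytotoxicity and a rise apparent proliferation; nearly all actives have a fitted effect of over 55% in size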
Summary of the method: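 Cells (500-1,000/well) in growth media were settled 5 h at 37 degrees C, then given compounds for 48 h. Viability was read as CellTiter-Glo luminescence. Primary runs used MIPE at 11 points (0.78 nM-46 µM) and NPC at 8 points (0.59 nM-46 µM); follow-ups used 11 points.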

[8] = qHTS of pediatric cancer cell lines to identify multiple opportunities for drug repurposing: Primary screen for NB1643 cells (AID 1347099); also: nearly all actives have a fitted effect of over 50% in size
Summary of the method: as §1

[9] = qHTS of pediatric cancer cell lines to identify multiple opportunities for drug repurposing: Primary screen for BT-12 cells (AID 1347101); also: nearly all actives have a fitted effect of over 25% in size; also: potency is read from the fitted curve at half-maximal effect
Summary of the method: as §2

[10] = qHTS of pediatric cancer cell lines to identify multiple opportunities for drug repurposing: Primary screen for Rh18 cells (AID 1347102); also: nearly all actives have a fitted effect of over 65% in size; also: potency is read from the fitted curve at half-maximal effect
Summary of the method: as §2

Structure (SMILES)	Potency [1]	Potency [2]	Potency [3]	Potency [4]	Potency [5]	Potency [6]	outcome [7]	Potency [8]	Potency [9]	Potency [10]
OCCN1CCN(CCCN2c3ccccc3Sc3ccc(Cl)cc32)CC1	11.9 µM (active)	8.64 µM (active)	23.7 µM (active)	24.6 µM (active)						
CCN(CC)CCNC(=O)c1c(C)[nH]c(/C=C2\C(=O)Nc3ccc(F)cc32)c1C	21.1 µM (active)	inactive	11.9 µM (active)		15 µM (active)	21.1 µM (active)				
CNCC(O)c1ccc(O)c(O)c1 (stereo not given)	26.6 µM (active)		inactive	inactive	inactive	inactive	inactive			
CCCn1cnc2c1c(=O)n(CCCCC(C)=O)c(=O)n2C	inactive		inactive		inactive	inactive	inactive	inactive	inactive	inactive
CCN(CC)C(C)CN1c2ccccc2Sc2ccccc21 (stereo not given)	inactive		inactive	inactive	inactive	inactive	inactive	inactive	inactive	inactive
NC(=O)c1ncn([C@@H]2O[C@H](CO)[C@@H](O)[C@H]2O)n1	inactive		inactive		inactive		inactive	inactive		inactive
COc1cc(C(=O)N2CCOCC2)cc(OC)c1OC	inactive		inactive	inactive	inactive	inactive	inactive	inactive	inactive	inactive
Nc1ccc(S(=O)(=O)NC(=O)c2ccccc2)cc1	inactive			inactive	inactive	inactive	inactive		inactive	inactive
CCOC(CN1CCN(CC(C)C(=O)c2ccccc2)CC1)c1ccccc1 (stereo not given)	inactive		inactive		inactive	inactive	inactive		inactive	inactive
O=C(O)CC(O)C(=O)O (stereo not given)	inactive		inactive	inactive	inactive	inactive	inactive	inactive	inactive	inactive
CC(O)CN(CCN(CC(C)O)CC(C)O)CC(C)O (stereo not given)	inactive		inactive	inactive	inactive	inactive	inactive	inactive		inactive
C=Cc1c(C)c2cc3[nH]c(cc4nc(cc5nc(cc1[nH]2)C(C)=C5CCC(=O)O)C(CCC(=O)O)=C4C)c(C)c3C=C	inactive		inactive		inactive	inactive	inactive	inactive	inactive	inactive
Nc1cc(=O)[nH]c(N)n1	inactive		inactive	inactive	inactive	inactive	inactive	inactive	inactive	inactive
N[C@@H](CSCCCO)C(=O)O	inactive		inactive	inactive	inactive	inactive	inactive	inactive		inactive
COC(=O)[C@H]1[C@H]2C[C@@H]3c4[nH]c5cc(OC)ccc5c4CCN3C[C@H]2C[C@@H](OC(=O)COc2ccc(OC)cc2)[C@@H]1OC	inactive	inactive	inactive	inactive	inactive	inactive	inactive		inactive	
Nc1ncnc2c1ncn2[C@@H]1O[C@H](CO)[C@@H](O)[C@H]1O	inactive		inactive		inactive	inactive	inactive	inactive	inactive	inactive
O=Cc1ccccc1C=O	inactive		inactive	inactive	inactive	inactive	inactive			inactive
O=C1O[C@H](CO)[C@@H](O)[C@H](O)[C@H]1O	inactive		inactive	inactive	inactive	inactive	inactive	inactive	inactive	inactive
CC(C(O)c1ccc(O)cc1)N1CCC(Cc2ccccc2)CC1 (stereo not given)	inactive		inactive		inactive		inactive	inactive	inactive	inactive
NC(=O)NC(=O)Cc1ccccc1	inactive		inactive	inactive	inactive	inactive	inactive	inactive		inactive
CCCOC(=O)c1ccccc1	inactive	inactive	inactive		inactive	inactive	inactive			inactive
CCN(CC)CCNC(C(=O)OCCC(C)C)c1ccccc1 (stereo not given)	inactive		inactive	inactive	inactive	inactive	inactive		inactive	inactive
CCN(CC)CCSC(=O)C(c1ccccc1)c1ccccc1	inactive	inactive			inactive	inactive	inactive		inactive	inactive
O=C(O)c1ccccc1O		inactive	inactive		inactive	inactive	inactive	inactive	inactive	
CSc1ccc2c(c1)N(CCC1CCCCN1C)c1ccccc1S2 (stereo not given)	23.7 µM (active)			17.4 µM (active)	26.6 µM (active)		inactive		24.6 µM (active)	16.8 µM (active)
